# Measured values taken from PMC5540273 (PLoS ONE, 2017).
# Where two headings read alike, the source gives them in different places.
# Columns and labels:
# TAK1 = tested on: T1, TAK1; conditions: concentration: 1 μM, replicates: in singlicate; n = 1
# T1 construct: gene MAP3K7
# TAOK1 = conditions: concentration: 1 μM, replicates: in singlicate; n = 1
# TAOK2 = conditions: concentration: 1 μM, replicates: in singlicate; n = 1
# TAOK3 = conditions: concentration: 1 μM, replicates: in singlicate; n = 1
# TBK1 = conditions: concentration: 1 μM, replicates: in singlicate; n = 1
# TEC = conditions: concentration: 1 μM, replicates: in singlicate; n = 1
# TESK1 = conditions: concentration: 1 μM, replicates: in singlicate; n = 1
# TGFBR1 = conditions: n = 1
# TGFBR2 = conditions: concentration: 1 μM, replicates: in singlicate; n = 1
# TIE1 = conditions: concentration: 1 μM, replicates: in singlicate; n = 1
# TIE2 = tested on: T2, TIE2; conditions: concentration: 1 μM, replicates: in singlicate; n = 1
# T2 construct: gene TEK
# TLK1 = conditions: concentration: 1 μM, replicates: in singlicate; n = 1
# TLK2 = conditions: concentration: 1 μM, replicates: in singlicate; n = 1
# TNIK = conditions: concentration: 1 μM, replicates: in singlicate; n = 1
# TNK1 = conditions: concentration: 1 μM, replicates: in singlicate; n = 1
# TNK2 = conditions: concentration: 1 μM, replicates: in singlicate; n = 1
# TNNI3K = conditions: concentration: 1 μM, replicates: in singlicate; n = 1
# TRKA = tested on: T3, TRKA; conditions: concentration: 1 μM, replicates: in singlicate; n = 1
# T3 construct: gene NTRK1
# TRKB = conditions: concentration: 1 μM, replicates: in singlicate; n = 1
# TRKC = tested on: T4, TRKC; conditions: concentration: 1 μM, replicates: in singlicate; n = 1
# T4 construct: gene NTRK3
# [1] = concentration: 1 μM, replicates: in singlicate
# 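Further: KINOMEscan kinase panel screen.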
smiles,measurement,setting,value
COc1ccc(CNC(=O)NC2CCN(c3ccnc(Nc4ccc(F)cc4)n3)C2)cc1 (stereo not shown) [GSK1379706],%Inh,TAK1,6%
same,%Inh,TAOK1,0%
same,%Inh,TAOK2,0%
same,%Inh,TAOK3,0%
same,%Inh,TBK1,27%
same,%Inh,TEC,17%
same,%Inh,TESK1,7%
same,%Inh,TGFBR1; [1],46%
same,%Inh,TGFBR2,0%
same,%Inh,TIE1,12%
same,%Inh,TIE2,2%
same,%Inh,TLK1,26%
same,%Inh,TLK2,16%
same,%Inh,TNIK,0%
same,%Inh,TNK1,0%
same,%Inh,TNK2,10%
same,%Inh,TNNI3K,10%
same,%Inh,TRKA,54%
same,%Inh,TRKB,26%
same,%Inh,TRKC,44%
Cc1c(Cn2c(C)nn3c(=O)cc(N4CCO[C@H](C)C4)nc23)cccc1C(F)(F)F [GSK2373690],%Inh,TAK1,0%
same,%Inh,TAOK1,0%
same,%Inh,TAOK2,9%
same,%Inh,TAOK3,0%
same,%Inh,TBK1,1%
same,%Inh,TEC,0%
same,%Inh,TESK1,34%
same,%Inh,TGFBR1; [1],0%
same,%Inh,TGFBR2,4%
same,%Inh,TIE1,10%
same,%Inh,TIE2,0%
same,%Inh,TLK1,0%
same,%Inh,TLK2,0%
same,%Inh,TNIK,0%
same,%Inh,TNK1,0%
same,%Inh,TNK2,13%
same,%Inh,TNNI3K,4%
same,%Inh,TRKA,0%
same,%Inh,TRKB,6%
same,%Inh,TRKC,11%
COc1cc2ncn(-c3cc(OCCCc4ccccc4)c(C(N)=O)s3)c2cc1OC [GSK205189],%Inh,TAK1,0%
same,%Inh,TAOK1,0%
same,%Inh,TAOK2,0%
same,%Inh,TAOK3,0%
same,%Inh,TBK1,15%
same,%Inh,TEC,0%
same,%Inh,TESK1,4%
same,%Inh,TGFBR1; [1],0%
same,%Inh,TGFBR2,0%
same,%Inh,TIE1,22%
same,%Inh,TIE2,0%
same,%Inh,TLK1,0%
same,%Inh,TLK2,0%
same,%Inh,TNIK,22%
same,%Inh,TNK1,12%
same,%Inh,TNK2,7%
same,%Inh,TNNI3K,0%
same,%Inh,TRKA,55%
same,%Inh,TRKB,0%
same,%Inh,TRKC,24%
COC(=O)c1c(-c2ccccc2)c2cc(C)ccc2c(=O)n1Cc1ccccc1,%Inh,TAK1,0%
same,%Inh,TAOK1,0%
same,%Inh,TAOK2,0%
same,%Inh,TAOK3,0%
same,%Inh,TBK1,0%
same,%Inh,TEC,1%
same,%Inh,TESK1,0%
same,%Inh,TGFBR1; [1],0%
same,%Inh,TGFBR2,0%
same,%Inh,TIE1,0%
same,%Inh,TIE2,0%
same,%Inh,TLK1,9%
same,%Inh,TLK2,0%
same,%Inh,TNIK,0%
same,%Inh,TNK1,0%
same,%Inh,TNK2,0%
same,%Inh,TNNI3K,0%
same,%Inh,TRKA,0%
same,%Inh,TRKB,0%
same,%Inh,TRKC,0%
Cc1cc(Nc2nc(-c3cccc(C)n3)nc3ccccc23)ccn1 [GW872411],%Inh,TAK1,0%
same,%Inh,TAOK1,0%
same,%Inh,TAOK2,29%
same,%Inh,TAOK3,0%
same,%Inh,TBK1,0%
same,%Inh,TEC,1%
same,%Inh,TESK1,0%
same,%Inh,TGFBR1; 1 µM,83%
same,%Inh,TGFBR2,0%
same,%Inh,TIE1,0%
same,%Inh,TIE2,13%
same,%Inh,TLK1,0%
same,%Inh,TLK2,15%
same,%Inh,TNIK,13%
same,%Inh,TNK1,25%
same,%Inh,TNK2,0%
same,%Inh,TNNI3K,0%
same,%Inh,TRKA,0%
same,%Inh,TRKB,0%
same,%Inh,TRKC,0%
COc1cccc(-n2cnc3c(N)ncnc32)c1 [SKF-97416],%Inh,TAK1,23%
same,%Inh,TAOK1,31%
same,%Inh,TAOK2,9%
same,%Inh,TAOK3,28%
same,%Inh,TBK1,31%
same,%Inh,TEC,5%
same,%Inh,TESK1,17%
same,%Inh,TGFBR1; [1],24%
same,%Inh,TGFBR2,0%
same,%Inh,TIE1,19%
same,%Inh,TIE2,0%
same,%Inh,TLK1,2%
same,%Inh,TLK2,19%
same,%Inh,TNIK,15%
same,%Inh,TNK1,0%
same,%Inh,TNK2,0%
same,%Inh,TNNI3K,0%
same,%Inh,TRKA,45%
same,%Inh,TRKB,48%
same,%Inh,TRKC,33%
COc1ccc(-c2coc3ccc(-c4nnc(SCc5cccc(C#N)c5)o4)cc23)cc1,%Inh,TAK1,23%
same,%Inh,TAOK1,0%
same,%Inh,TAOK2,10%
same,%Inh,TAOK3,0%
same,%Inh,TBK1,10%
same,%Inh,TEC,0%
same,%Inh,TESK1,0%
same,%Inh,TGFBR1; [1],11%
same,%Inh,TGFBR2,0%
same,%Inh,TIE1,17%
same,%Inh,TIE2,5%
same,%Inh,TLK1,25%
same,%Inh,TLK2,0%
same,%Inh,TNIK,21%
same,%Inh,TNK1,10%
same,%Inh,TNK2,0%
same,%Inh,TNNI3K,20%
same,%Inh,TRKA,17%
same,%Inh,TRKB,0%
same,%Inh,TRKC,3%
CCc1nc(-c2cccc(C)c2)c(-c2ccncc2)s1,%Inh,TAK1,0%
same,%Inh,TAOK1,0%
same,%Inh,TAOK2,14%
same,%Inh,TAOK3,0%
same,%Inh,TBK1,35%
same,%Inh,TEC,0%
same,%Inh,TESK1,0%
same,%Inh,TGFBR1; [1],0%
same,%Inh,TGFBR2,13%
same,%Inh,TIE1,0%
same,%Inh,TIE2,12%
same,%Inh,TLK1,24%
same,%Inh,TLK2,0%
same,%Inh,TNIK,59%
same,%Inh,TNK1,2%
same,%Inh,TNK2,0%
same,%Inh,TNNI3K,0%
same,%Inh,TRKA,11%
same,%Inh,TRKB,0%
same,%Inh,TRKC,0%
COC(=O)c1c(-c2ccccc2)c2cc(Br)ccc2c(=O)n1Cc1ccc(S(C)(=O)=O)cc1,%Inh,TAK1,39%
same,%Inh,TAOK1,0%
same,%Inh,TAOK2,0%
same,%Inh,TAOK3,0%
same,%Inh,TBK1,19%
same,%Inh,TEC,25%
same,%Inh,TESK1,22%
same,%Inh,TGFBR1; [1],4%
same,%Inh,TGFBR2,0%
same,%Inh,TIE1,21%
same,%Inh,TIE2,3%
same,%Inh,TLK1,14%
same,%Inh,TLK2,0%
same,%Inh,TNIK,0%
same,%Inh,TNK1,0%
same,%Inh,TNK2,1%
same,%Inh,TNNI3K,0%
same,%Inh,TRKA,0%
same,%Inh,TRKB,0%
same,%Inh,TRKC,24%
Fc1cccc(CSc2nnc(-c3ccc4c(c3)CCO4)o2)c1,%Inh,TAK1,32%
same,%Inh,TAOK1,0%
same,%Inh,TAOK2,0%
same,%Inh,TAOK3,0%
same,%Inh,TBK1,19%
same,%Inh,TEC,20%
same,%Inh,TESK1,0%
same,%Inh,TGFBR1; [1],11%
same,%Inh,TGFBR2,28%
same,%Inh,TIE1,8%
same,%Inh,TIE2,7%
same,%Inh,TLK1,0%
same,%Inh,TLK2,12%
same,%Inh,TNIK,0%
same,%Inh,TNK1,0%
same,%Inh,TNK2,8%
same,%Inh,TNNI3K,6%
same,%Inh,TRKA,3%
same,%Inh,TRKB,0%
same,%Inh,TRKC,28%
COc1ccc(-n2cnc3c(N)ncnc32)cc1 [SKF-97236],%Inh,TAK1,30%
same,%Inh,TAOK1,20%
same,%Inh,TAOK2,1%
same,%Inh,TAOK3,21%
same,%Inh,TBK1,9%
same,%Inh,TEC,0%
same,%Inh,TESK1,3%
same,%Inh,TGFBR1; [1],0%
same,%Inh,TGFBR2,23%
same,%Inh,TIE1,23%
same,%Inh,TIE2,18%
same,%Inh,TLK1,0%
same,%Inh,TLK2,0%
same,%Inh,TNIK,18%
same,%Inh,TNK1,0%
same,%Inh,TNK2,0%
same,%Inh,TNNI3K,18%
same,%Inh,TRKA,61%
same,%Inh,TRKB,9%
same,%Inh,TRKC,0%
